# Measured values published in PubChem BioAssay (Tox21).
# Active and inactive are the calls of the source. Entries that show only a call come without a potency. Calls come from the whole dose curve; as a rule, active = well fitted curve in the direction sought with a large enough effect in the repeat runs; inconclusive = weak or mixed curves; inactive = flat fitted curve, though single readings scatter.
# Experiment: qHTS assay to test for compound auto fluorescence at 535 nm (green) in HepG2 cell free culture (AID 720686)
# Settings: Cell-free medium, green autofluorescence 485/535 nm; series mostly up to 91.3 µM
# From the text: U.S. Tox21 Program National Center for Advancing Translational Sciences [NCATS] NIH Chemical Genomics Center [NCGC] U.S. Environmental Protection Agency [EPA] National Institutes of Environmental Health Sciences [NIEHS] National Toxicology Program [NTP] U.S. Food and Drug Administration [FDA] Tox21 Assay Overview: Compound auto fluorescence often interferes with screening of the compound library against various biological targets and signaling pathways. Some of these compounds may have fluorophoric properties. Such properties may interfere with the assay outputs resulting in false positives and/or negatives. To decrease such complications and ensure the compound activities are relevant in terms of biological response, the Tox21 10K compound library was screened for auto fluorescence. From the fluorophores used as reporter signals in our screening assays, the auto fluorescence equivalencies of compounds against three fluorophores have been evaluated: Triamterene, Fluorescein and Rose Bengal sodium for blue, green and red fluorescence, respectively. The fluorescence intensities were measured using Excitation/Emission wavelengths at 405/460nm, 485/535nm and 540/590nm for blue, green and red labels, respectively. This assay includes the green fluorescence data.
# Tox21 Assay Protocol Summary: 5 uL of culture medium (MEM containing 10% FBS) per well was dispensed into black wall/clear bottom 1536-well plates using a Multidrop Combi Dispenser (ThermoFisher Scientific, Waltham, MA). After 23 nL compound or DMSO vehicle was transferred into assay plate by a pintool work station (Kalypsys, San Diego, CA), fluorescence intensities in the assay plates were measured by an Envision (PerkinElmer, Shelton, CT) plate reader using three labels for measuring blue, green and red fluorescence at […] 460, 535 and 590nm respectively.
row,Structure (SMILES),Potency
1,C=C[C@H]1CN2CC[C@H]1C[C@H]2[C@H](O)c1ccnc2ccc(OC)cc12,inactive
2,O=C(O)CCCCCCCCCCCC(=O)O,inactive
3,CCCOCCO,inactive
4,C/C=C/C(=O)N(CC)c1ccccc1C,inactive
5,CC1(C)C(C=C(Cl)Cl)C1C(=O)OCc1cccc(Oc2ccccc2)c1 (stereo not given),inactive
6,O=C(CCCN1CCC(O)(c2ccc(Cl)cc2)CC1)c1ccc(F)cc1,inactive
7,C=CCNCC=C,inactive
8,Cc1ccc(/C(=C\CN2CCCC2)c2ccccn2)cc1,inactive
9,C=CC(C)(O)CCC=C(C)C (stereo not given),inactive
10,CC[C@]12CCCN3CCc4c(n(c5ccccc45)[C@@](O)(C(=O)OC)C1)[C@@H]32,inactive
11,CCCN1C=CN(C)C1,inactive
12,NCCOCCO,inactive
13,C=CCOC(=O)C(=C)C,inactive
14,C=CN1CCCC1=O,inactive
15,C1CN(SSN2CCOCC2)CCO1,inactive
16,CC(=O)[C@@]1(O)CC[C@H]2[C@@H]3C[C@H](C)C4=CC(=O)C=C[C@]4(C)[C@@]3(F)[C@@H](O)C[C@@]21C,inactive
17,C[C@]12CC[C@@H]3c4ccc(O)cc4CC[C@H]3[C@@H]1CC[C@@H]2O,inactive
18,CCC(=O)O[C@H]1[C@H](O[C@@H]2[C@@H](C)[C@H](O[C@H]3C[C@@](C)(OC)[C@@H](O)[C@H](C)O3)[C@@H](C)C(=O)O[C@H](CC)[C@@](C)(O)[C@H](O)[C@@H](C)C(=O)[C@H](C)C[C@@]2(C)O)O[C@H](C)C[C@@H]1N(C)C,inactive
19,Nc1ccc2c(c1)C(=O)c1ccccc1C2=O,inactive
20,C=C[C@H]1CN2CC[C@H]1C[C@@H]2[C@@H](O)c1ccnc2ccc(OC)cc12,inactive

row,Structure (SMILES),Potency
1,CC/C(=C(/CC)c1ccc(O)cc1)c1ccc(O)cc1,inactive
2,COc1cc([C@H]2Oc3cc([C@H]4Oc5cc(O)cc(O)c5C(=O)[C@@H]4O)ccc3O[C@@H]2CO)ccc1O,inactive
3,CC/C=C\C/C=C\C/C=C\CCCCCCCC(=O)O,inactive
4,COc1ccc(-c2coc3cc(O)cc(O)c3c2=O)cc1,inactive
5,CN(Cc1cnc2nc(N)nc(N)c2n1)c1ccc(C(=O)N[C@@H](CCC(=O)O)C(=O)O)cc1,inactive
6,[O-]/[N+](=N\O)c1ccccc1,inactive
7,CN(C)CCCN1c2ccccc2Sc2ccc(Cl)cc21,inactive
8,CCCCCCC(C)O (stereo not given),inactive
9,NCCS(=O)(=O)O,inactive
10,O=C(O)c1cc(=O)[nH]c(=O)[nH]1,inactive
11,Cc1ccc(N)c([N+](=O)[O-])c1,inactive
12,CCCCCCCC/C=C\CCCCCCCC(=O)O,inactive
13,OC[C@H]1O[C@@H]2O[C@H]3[C@H](O)[C@@H](O)[C@@H](O[C@H]4[C@H](O)[C@@H](O)[C@@H](O[C@H]5[C@H](O)[C@@H](O)[C@@H](O[C@H]6[C@H](O)[C@@H](O)[C@@H](O[C@H]7[C@H](O)[C@@H](O)[C@@H](O[C@H]1[C@H](O)[C@H]2O)O[C@@H]7CO)O[C@@H]6CO)O[C@@H]5CO)O[C@@H]4CO)O[C@@H]3CO,inactive
14,O=C1CCc2ccccc2O1,inactive
15,C=C[C@@]1(C)CC(=O)[C@]2(O)[C@@]3(C)[C@@H](O)CCC(C)(C)[C@@H]3[C@H](O)[C@H](OC(C)=O)[C@@]2(C)O1,inactive
16,Cc1ccc(S(=O)(=O)NCl)cc1,inactive
17,NC[C@H](O)c1ccc(O)c(O)c1,inactive
18,COCCOCCOCCO,inactive
19,C[N+](C)(C)CCO,inactive
20,Nc1cc(Cl)c(N)c(Cl)c1,inactive
